Results on eight compounds are retold here after PubChem BioAssay (EPA / NIEHS).

SMILES strings stand for the structures. “And” between values parts separate entries of the source, which are not always exact repeats. Equal entries are not always repeated. Results filed as inconclusive are left out. The source holds several records for some structures; these can differ, active in one and inactive in another. The source made the active and inactive calls. Rule for the calls, unless noted: active = hit-call score of the fitted dose curve at least 0.9, where 1 is the maximum; inactive = score below 0.9.

Assay [1] is described as follows: BSK_3C_TissueFactor: BioMAP Diversity Plus: 3C Assay for Tissue Factor Biomarker Activity (AID 2282997). The note with it: BioMAP 3C HUVEC, tissue factor biomarker readout; actives raise or lower the signal. In short, it runs like this:
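Tissue factor on primary human umbilical vein endothelium was read by ELISA 24 h after dosing, gain or loss relative to DMSO. Cytotoxicity ran alongside via SRB (0.1%, TCA-fixed, 560 nm).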

Read-out in assay [2]: Intercellular Adhesion Molecule 1 (ICAM1), ICAM1 (gene 3383)
The assay is described as follows: BSK_3C_ICAM1: BioMAP Diversity Plus: 3C Assay for Intercellular Adhesion Molecule 1 (ICAM1) Biomarker Activity (AID 2283003). The note with it: primary human endothelial cells (HUVEC); actives raise or lower the signal. In short, it runs like this:
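ELISA readout of ICAM1 in human umbilical vein endothelial cells in the 3C system, taken 24 h post-dose. Gain or loss of signal versus DMSO was fitted in both directions, with SRB total-protein staining run in parallel.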

Read-out in assay [3]: E-selectin (Homo sapiens) (UniProt P16581)
The assay is described as follows: BSK_3C_Eselectin: BioMAP Diversity Plus: 3C Assay for Eselectin Biomarker Activity (AID 2283015).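 Note: cell surface E-selectin protein quantified by ELISA 24 h after dosing.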 The note with it: primary human endothelial cells (HUVEC); actives raise or lower the signal. The method, boiled down: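 E-selectin ELISA readout, fitted bidirectionally relative to DMSO, taken 24 h post-dosing in HUVEC cultures of the 3C system. Overt cytotoxicity tracked with sulforhodamine B staining of parallel wells.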

Read-out in assay [4]: Pselectin, SELP (gene 6403)
Description: BSK_4H_Pselectin: BioMAP Diversity Plus: 4H Assay for Pselectin Biomarker Activity (AID 2283026). The note with it: primary human endothelial cells (HUVEC); actives raise or lower the signal. The method, boiled down:
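ELISA of surface P-selectin on HUVEC, 24 h after dosing, with parallel SRB staining (0.1% after 10% TCA fixation, 560 nm) for overt cytotoxicity. Activity fitted in both directions relative to DMSO.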

Read-out in assay [5]: Human Leukocyte Antigen - DR isotype (HLADR), HLA-DRA (gene 3122)
Description: BSK_BE3C_HLADR: BioMAP Diversity Plus: BE3C Assay for Human Leukocyte Antigen - DR isotype (HLADR) Biomarker Activity (AID 2283032). The note with it: primary human bronchial epithelial cells; actives raise or lower the signal. The method, boiled down: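 Cell-surface HLA-DR ELISA readout at 24 h after dosing in the BE3C primary human lung bronchial epithelial system; gain or loss of signal against DMSO, with parallel sulforhodamine B staining of total protein for overt cytotoxicity.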

Read-out in assay [6]: Vascular cell adhesion molecule 1 (VCAM1), VCAM1 (gene 7412)
Description: BSK_4H_VCAM1: BioMAP Diversity Plus: 4H Assay for Vascular cell adhesion molecule 1 (VCAM1) Biomarker Activity (AID 2283033).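 For outcome: cell-surface VCAM-1 protein measured by ELISA.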 The note with it: primary human endothelial cells (HUVEC); actives raise or lower the signal. The method, boiled down:
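VCAM-1 ELISA read 24 h after chemical dosing of HUVEC in the BioMAP 4H system, with gain or loss of signal fitted relative to DMSO. Parallel SRB staining (560 nm) checked overt cytotoxicity.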

Read-out in assay [7]: Interferon-gamma inducible Protein 10 (IP10), CXCL10 (gene 3627)
Description: BSK_BE3C_IP10: BioMAP Diversity Plus: BE3C Assay for Interferon-gamma inducible Protein 10 (IP10) Biomarker Activity (AID 2283034). The note with it: primary human bronchial epithelial cells; actives raise or lower the signal. The method, boiled down:
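IP-10 quantified by ELISA in human primary bronchial epithelial cell cultures at 24 hours post-dosing. Gain or loss of signal fitted relative to DMSO; parallel SRB staining assessed overt cytotoxicity.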

Read-out in assay [8]: urokinase plasminogen activator (uPA), PLAU (gene 5328)
The assay is described as follows: BSK_BE3C_uPA: BioMAP Diversity Plus: BE3C Assay for urokinase plasminogen activator (uPA) Biomarker Activity (AID 2283038).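 Note: uPA protein level quantified by ELISA in cell cultures; uPA read one day after compound addition.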 The note with it: primary human bronchial epithelial cells; actives raise or lower the signal. In short, it runs like this:
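ELISA for uPA on human primary bronchial epithelial cultures 24 h post-treatment, gain or loss against DMSO. Parallel SRB staining (0.1% after 10% TCA fixation, 560 nm) assessed overt cytotoxicity.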

Read-out in assay [9]: Interleukin-6 (IL6), IL6 (gene 3569)
The assay is described as follows: BSK_CASM3C_IL6: BioMAP Diversity Plus: CASM3C Assay for Interleukin-6 (IL6) Biomarker Activity for (AID 2283040). The note with it: primary human coronary artery smooth muscle cells; actives raise or lower the signal.

Read-out in assay [10]: Tissue Factor, F3 (gene 2152)
The assay is described as follows: BSK_CASM3C_TissueFactor: BioMAP Diversity Plus: CASM3C Assay for Tissue Factor Biomarker Activity (AID 2283052).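 Note: cell surface tissue factor protein level read by ELISA.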 The note with it: primary human coronary artery smooth muscle cells; actives raise or lower the signal.

Read-out in assay [11]: Urokinase-type plasminogen activator receptor (uPAR), PLAUR (gene 5329)
The assay is described as follows: BSK_CASM3C_uPAR: BioMAP Diversity Plus: CASM3C Assay for Urokinase-type plasminogen activator receptor (uPAR) Biomarker Activity (AID 2283054).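 Note: cell-surface uPAR protein level quantified by ELISA.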 The note with it: primary human coronary artery smooth muscle cells; actives raise or lower the signal.

Read-out in assay [12]: Collagen III, COL3A1 (gene 1281)
The assay is described as follows: BSK_hDFCGF_CollagenIII: BioMAP Diversity Plus: hDFCGF Assay for Collagen III Biomarker Activity (AID 2283056). The note with it: primary human foreskin fibroblasts; actives raise or lower the signal. The method, boiled down: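 ELISA readout of Collagen III in human dermal (foreskin) fibroblasts, taken 24 h post-treatment. Gain or loss relative to DMSO vehicle fitted in both directions.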

Read-out in assay [13]: Epidermal growth factor receptor (EGFR), EGFR (gene 1956)
The assay is described as follows: BSK_hDFCGF_EGFR: BioMAP Diversity Plus: hDFCGF Assay for Epidermal growth factor receptor (EGFR) Biomarker Activity (AID 2283057). The note with it: primary human foreskin fibroblasts; actives raise or lower the signal. The method, boiled down: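 EGFR levels by ELISA in human dermal fibroblast cultures, 24 h post-treatment, fitted bidirectionally versus DMSO. Parallel wells stained with sulforhodamine B to detect overt cytotoxicity.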

Read-out in assay [14]: Interleukin-8 (IL8), CXCL8 (gene 3576)
Description: BSK_LPS_IL8: BioMAP Diversity Plus: LPS Assay for Interleukin-8 (IL8) Biomarker Activity (AID 2283078). The note with it: primary human HUVEC with PBMC; actives raise or lower the signal. In short, it runs like this:
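ELISA read-out of IL-8 after 24 h chemical treatment of LPS-activated endothelial/PBMC human primary co-cultures. Changes either up or down relative to DMSO; overt cytotoxicity checked by sulforhodamine B staining in parallel wells.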

Read-out in assay [15]: Tissue Factor, F3 (gene 2152)
The assay is described as follows: BSK_LPS_TissueFactor: BioMAP Diversity Plus: LPS Assay for Tissue Factor Biomarker Activity (AID 2283084). The note with it: primary human HUVEC with PBMC; actives raise or lower the signal. In short, it runs like this: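 Compound was added to an endothelial cell/PBMC co-culture, and after 24 h tissue factor (CD142) was read by ELISA. Gain or loss of signal was fitted against a DMSO baseline, and parallel SRB staining (560 nm) tracked overt cytotoxicity.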

The nature of assay [16]: ATG_EGR_CIS: Attagene CIS-FACTORIAL HepG2 Assay for human Early Growth Response 1 (EGR1) (AID 2282938). The note with it: HepG2 Attagene CIS-FACTORIAL EGR reporter mRNA; actives raise or lower the signal. The method, boiled down: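 Read-out: fluorescent reporter-mRNA fragments resolved by capillary electrophoresis after RT-PCR, 24 h post-dose in transiently transfected HepG2. Endogenous transcription-factor activity reported via cis-element-regulated reporter units; gain or loss fitted relative to DMSO.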

The nature of assay [17]: ATG_M_19_TRANS: Attagene TRANS-FACTORIAL HepG2 Assay for M19 Transcription Factor (Internal Marker) (AID 2282974; active = hit-call score of the fitted dose curve at least 0.9, where 1 is the maximum). The note with it: HepG2 Attagene TRANS-FACTORIAL M19 internal marker reporter. In short, it runs like this:
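24 h chemical exposure of transiently transfected HepG2 (MRTU library). RNA → oligo(dT) RT → PCR → 6-FAM labelling → HpaI cut → CE fluorescence. Positive-direction fit vs DMSO baseline; background internal-marker readout.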

Assay [18] concerns the target human Peroxisome Proliferator-activated Receptor delta (PPARd), PPARD (gene 5467) (UniProt Q03181). The assay is described as follows: ATG_PPARd_TRANS: Attagene TRANS-FACTORIAL HepG2 Assay for human Peroxisome Proliferator-activated Receptor delta (PPARd) (AID 2283002; active = hit-call score of the fitted dose curve at least 0.9, where 1 is the maximum). The method, boiled down:
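HepG2 cells transiently transfected with multiplexed GAL4-UAS reporter units and exogenous chimeric NR-Gal4 proteins; 24 h compound exposure. Reporter mRNA measured by RT-PCR, 6-FAM labelling, HpaI digestion and capillary electrophoresis; gain of signal versus DMSO.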

For assay [19], the target named is human Retinoid X Receptor beta (RXRb), RXRB (gene 6257) (UniProt P28702). Description: ATG_RXRb_TRANS: Attagene TRANS-FACTORIAL HepG2 Assay for human Retinoid X Receptor beta (RXRb) (AID 2283013; active = hit-call score of the fitted dose curve at least 0.9, where 1 is the maximum). The method, boiled down:
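Readout is reporter transcript induction after 24 h dosing. It is measured by RT-PCR of total RNA followed by fluorescent capillary electrophoresis. HepG2 liver cells carry transfected multiple reporter units driven by an exogenous RXRb-Gal4 fusion; activity is relative to DMSO.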

Assay [20] concerns the target Hepatocyte nuclear factor 6 (Homo sapiens) (UniProt Q9UBC0). The assay is described as follows: ATG_HNF6_CIS: Attagene CIS-FACTORIAL HepG2 Assay for human Hepatocyte Nuclear Factor 6 (HNF6) (AID 2282952). The note with it: HepG2 Attagene cis-factorial HNF6 reporter transcription; actives raise or lower the signal. The method, boiled down: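 Endogenous factor activity read in transiently transfected HepG2 via promoter-regulated reporter transcripts. RNA harvested 24 h post-dosing, reverse-transcribed, PCR-amplified, FAM-labelled, HpaI-digested and resolved by capillary electrophoresis; fitted in both directions against DMSO.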

E-selectin (Homo sapiens), sequence (P16581 whole entry, looked up): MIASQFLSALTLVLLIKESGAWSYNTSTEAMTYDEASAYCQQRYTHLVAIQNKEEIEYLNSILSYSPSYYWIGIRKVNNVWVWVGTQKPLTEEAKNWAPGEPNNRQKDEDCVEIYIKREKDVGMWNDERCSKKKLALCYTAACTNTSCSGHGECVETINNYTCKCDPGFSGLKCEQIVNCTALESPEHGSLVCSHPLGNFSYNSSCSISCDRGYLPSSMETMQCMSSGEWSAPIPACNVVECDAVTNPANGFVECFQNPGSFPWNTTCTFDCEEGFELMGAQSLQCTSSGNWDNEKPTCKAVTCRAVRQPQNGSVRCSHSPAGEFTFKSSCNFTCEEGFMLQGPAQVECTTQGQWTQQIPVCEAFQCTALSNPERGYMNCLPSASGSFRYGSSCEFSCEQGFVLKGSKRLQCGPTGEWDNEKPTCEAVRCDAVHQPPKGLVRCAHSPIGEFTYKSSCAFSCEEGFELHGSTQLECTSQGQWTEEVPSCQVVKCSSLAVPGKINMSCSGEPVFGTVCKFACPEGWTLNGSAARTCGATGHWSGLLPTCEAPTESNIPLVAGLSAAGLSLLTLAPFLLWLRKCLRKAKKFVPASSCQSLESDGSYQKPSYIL
human Retinoid X Receptor beta (RXRb), RXRB (gene 6257), sequence (P28702 whole entry, looked up, the tested form may be a part): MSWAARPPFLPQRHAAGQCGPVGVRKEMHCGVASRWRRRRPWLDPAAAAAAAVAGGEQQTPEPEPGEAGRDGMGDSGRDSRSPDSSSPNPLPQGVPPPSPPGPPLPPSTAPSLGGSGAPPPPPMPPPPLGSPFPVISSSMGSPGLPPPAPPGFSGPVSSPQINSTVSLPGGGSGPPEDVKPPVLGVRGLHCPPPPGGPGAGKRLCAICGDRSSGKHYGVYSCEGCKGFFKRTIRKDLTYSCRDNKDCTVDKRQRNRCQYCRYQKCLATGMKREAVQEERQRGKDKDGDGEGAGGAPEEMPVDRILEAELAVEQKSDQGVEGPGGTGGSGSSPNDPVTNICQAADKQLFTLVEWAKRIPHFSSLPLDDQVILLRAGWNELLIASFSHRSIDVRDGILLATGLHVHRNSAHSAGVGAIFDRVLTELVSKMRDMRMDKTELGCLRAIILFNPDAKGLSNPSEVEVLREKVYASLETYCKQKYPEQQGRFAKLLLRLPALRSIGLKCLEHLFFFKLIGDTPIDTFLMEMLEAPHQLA
human Peroxisome Proliferator-activated Receptor delta (PPARd), PPARD (gene 5467), sequence (Q03181 whole entry, looked up, the tested form may be a part): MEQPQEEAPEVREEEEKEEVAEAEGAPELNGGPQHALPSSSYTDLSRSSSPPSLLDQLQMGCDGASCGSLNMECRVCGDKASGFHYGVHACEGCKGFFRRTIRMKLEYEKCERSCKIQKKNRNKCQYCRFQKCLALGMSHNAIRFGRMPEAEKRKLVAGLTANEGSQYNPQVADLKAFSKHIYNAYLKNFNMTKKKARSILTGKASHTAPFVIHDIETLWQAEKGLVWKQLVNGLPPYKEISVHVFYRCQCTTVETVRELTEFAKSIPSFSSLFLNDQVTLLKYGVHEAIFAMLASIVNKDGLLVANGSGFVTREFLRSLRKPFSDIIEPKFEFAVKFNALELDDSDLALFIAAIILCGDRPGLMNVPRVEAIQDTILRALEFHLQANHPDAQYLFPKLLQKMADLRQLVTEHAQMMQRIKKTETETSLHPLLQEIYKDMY
Hepatocyte nuclear factor 6 (Homo sapiens), sequence (Q9UBC0 whole entry, looked up): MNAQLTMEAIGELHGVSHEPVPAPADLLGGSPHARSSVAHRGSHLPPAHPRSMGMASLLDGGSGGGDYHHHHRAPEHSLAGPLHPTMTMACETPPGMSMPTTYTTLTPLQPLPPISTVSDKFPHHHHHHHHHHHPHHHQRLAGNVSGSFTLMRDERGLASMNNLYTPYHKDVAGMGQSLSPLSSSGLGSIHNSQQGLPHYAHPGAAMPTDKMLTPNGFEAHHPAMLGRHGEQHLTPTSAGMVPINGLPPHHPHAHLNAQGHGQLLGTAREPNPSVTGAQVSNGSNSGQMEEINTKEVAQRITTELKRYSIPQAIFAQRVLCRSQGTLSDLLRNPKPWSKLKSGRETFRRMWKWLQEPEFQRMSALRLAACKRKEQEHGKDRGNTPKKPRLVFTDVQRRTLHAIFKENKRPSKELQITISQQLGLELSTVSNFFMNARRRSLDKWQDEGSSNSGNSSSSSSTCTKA

A word on the AC50: it is the midpoint of the concentration-response curve, whichever way the signal moves. Take `COc1ccc(C(=O)c2ccccc2O)c(O)c1`: the concentration at half-maximal activity (AC50) was 20 µM (active) and 17.9 µM (active) in assay [1]; 20 µM (active) in assay [4]; 11.5 µM (active) and 14.2 µM (active) in assay [6]; 7.73 µM (active) in [12]. The result in [2], in assay [3], in assay [4], in assay [5], in [7] and in [8] was inactive. Further, the result in assay [9], in [10], in assay [11], in assay [12], in assay [13] and in assay [14] was inactive. In addition, the outcome in assay [15] was inactive.
As to `Brc1ccc(Oc2ccc(Br)cc2)cc1`, the compound was called inactive in [16], in [17], in assay [18] and in assay [19].
Turning to `CCC(C)(CCC(C)C)C(=O)O` (configuration not stated), the outcome in assay [20], in assay [17] and in [18] was inactive.
`CCO[Si](CCCN)(OCC)OCC`: the outcome in assay [16], in [20], in [17] and in [18] was inactive.
With `CCOC(=O)c1ccccc1`, the compound was classed as inactive in assay [20], in assay [17] and in [18].
Regarding `C1CN(CCOCCN2CCOCC2)CCO1`, the outcome in assay [1], in assay [2], in assay [3], in assay [4], in assay [5] and in assay [6] was inactive. Moreover, the result in assay [7], in assay [8], in [9], in [10], in [11] and in assay [12] was inactive. The result in [13], in assay [14] and in assay [15] was inactive. In addition, the concentration at half-maximal activity (AC50) in assay [14] was 4.01 µM (active).
On to `COc1ccc2ccccc2c1`, for which the result in assay [17] and in [19] was inactive.
Take `CC/C=C/CCO`: the outcome in [16], in assay [20] and in assay [19] was inactive.
